Results from PubChem BioAssay (NCI).
The panel holds about 79,000 compounds, 15% with a hit somewhere; the sample as a whole holds those more often. Activity calls are given as the source filed them. Rule as the data show it: active = growth inhibition above about 70%; inactive = the rest.

Assay: NCI Yeast Anticancer Drug Screen. Data for the mlh1 rad18 strain (AID 175)
Conditions: S. cerevisiae mlh1 rad18 strain growth inhibition; at 50.0 µM; hits give high values
Outline: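 Genetically defined yeast (DNA repair-deficient) exposed to compounds; growth inhibition determined relative to vehicle.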

Row | SMILES | growth inhibition
1 | CCC(C)OC(=S)S.[Cu+2] (configuration not stated) | -44.9% (inactive)
2 | COc1ccc2[nH]c3c(C)c4c(c(C)c3c2c1)CN(C)CC4 | -5.85% (inactive)
3 | COC(=O)[C@H]1C=C[C@H](OC2OC(COC(C)=O)C(OC(C)=O)C(OC(C)=O)C2OC(C)=O)n2c(=O)n(-c3ccccc3)c(=O)n21 (some centres not stated) | -48% (inactive)
4 | CCOC(CN=Cc1ccc2c(c1)Sc1ccccc1O2)OCC | 89.5% (active)
5 | CCOc1ccc(NC(=O)CC2SC(=Nc3ccc(C)cc3)NC2=O)cc1 (configuration not stated) | -38% (inactive)
6 | CN(C)C(=O)Sc1ccc(O)cc1 | -2.8% (inactive)
7 | CC(=O)c1cc2c(cc1C)C(C)(C)CCC2 | 13.1% (inactive)
8 | CCOC(=O)C1=C(C)Oc2cc3c(cc2C1c1cc(OC)c(O)c(OC)c1)OCO3 (configuration not stated) | 50.5% (inactive)
9 | CN(C)NC(=O)Nc1ccc2ccccc2c1 | -24.4% (inactive)
10 | Cc1cc(C)c2c(=O)c3c(oc2c1)O[C@@](C)(CO)C[C@@H]3c1ccccc1 | 5.2% (inactive)
11 | COc1ccc(-c2cc(C(=O)Nc3cccc(C(F)(F)F)c3)[nH]c(=S)n2)cc1 | -20.9% (inactive)
12 | O=C1NC(=O)C2(CCN(Cc3ccccc3)CC2)N1c1ccccc1 | 3.15% (inactive)
13 | CC(=O)Oc1c(C)cc2c(c1C)C(C)(C)CN2C(=O)C(C)(C)C | 7.9% (inactive)
14 | COC(=O)C(C(C[N+](=O)[O-])c1ccco1)=P(c1ccccc1)(c1ccccc1)c1ccccc1 (configuration not stated) | 25.1% (inactive)
15 | Cn1ccc2c([N+](=O)[O-])cccc2c1=O | 4.35% (inactive)
16 | CS(=O)(=O)N(CCC#N)c1ccc(C=O)cc1 | 7% (inactive)
17 | OCC1CCCC1 | 9.7% (inactive)
18 | CC1([N+](=O)[O-])COC2(CCCC2)OC1 | 33.6% (inactive)
19 | COc1ccccc1NCS(=O)(=O)O | -8.1% (inactive)
20 | CCc1ccc2c(c1)C(=O)c1c(c(-c3ccccc3)c3ccccc3c1-c1ccccc1)C2=O | 8.65% (inactive)
21 | CNc1ncnc2nc(C)c(C)nc12 | 18.7% (inactive)
22 | O=C(c1ccc(O)c(C(=O)O)c1)c1ccc(O)c(C(=O)O)c1 | -2.85% (inactive)
